Compound activity deposited in PubChem BioAssay by National Center for Advancing Translational Sciences (NCATS).
A selection: hits, their analogues and other compounds. The true share with any hit is near 3.7%.
Tau fluor counter: counter-screen for tau fibril formation inhibitors; Potency, µM (series often up to 57.7 µM), for inactives: at the highest dose activity change, negative = decrease; tau K18 P301L Alexa594 fluorescence, heparin fibrillization; actives 0.93% (n = 280,000); note: % is set by controls: 0 for no effect and ±100 for the full control effect; nearly all actives have a fitted effect of over 55% in size
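Human tau K18 P301L (15 uM unlabeled, 0.24 uM Alexa 594-labeled) in 100 mM sodium acetate pH 7 with 20 uM heparin, 6 hr at 37 C. ThT 30 uM added, 1 hr ambient; Alexa 594 FP and total fluorescence read at 555/632 nm.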
HttQ103 aggreg: reduces HttQ103-GFP aggregates in PC12 cells. Potency, µM (top dose mostly 46.1 µM), without a hit: top-dose activity change, negative = inhibition, most hits filed as inhibitors. AID 1688. PC12 HttQ103-GFP aggregates, Acumen cytometry, 40 h. actives 1.1% (n = 220,000); note: % is set by controls: 0 for no effect and ±100 for the full control effect; nearly all actives have a fitted effect of over 60% in size
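Aggregate formation scored by laser-scanning cytometer (488 excitation, 500–530 emission) in lysed PC12 cells expressing Q103-GFP after 100 nM tebufenozide induction; library tested in dose series, with ATPLite reagent added in the multiplex.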
Tau fibril FP: tau fibrillization inhibition (FP); K18 P301L tau heparin fibrillization, Alexa594 FP, 6 h; Potency, µM (doses to about 57.7 µM), for the others: at the top dose activity, negative = inhibition, usual class: inhibitors; actives 0.39% (n = 280,000); note: % is set by controls: 0 for no effect and ±100 for the full control effect; nearly all actives have a fitted effect of over 55% in size
Target sequence (P10636 561-689 P618L limits assumed): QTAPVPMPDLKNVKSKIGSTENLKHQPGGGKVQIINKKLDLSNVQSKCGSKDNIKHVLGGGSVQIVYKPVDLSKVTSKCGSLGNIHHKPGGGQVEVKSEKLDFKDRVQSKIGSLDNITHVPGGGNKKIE
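Compound effects on tau fibrillization are measured by Alexa 594 fluorescence polarization (ex 555, em 632 nm). K18 P301L tau is used at 15 uM with 0.24 uM labeled tracer, and 20 uM heparin induces aggregation over 6 hr at 37 C.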
HTT ATP protect: protects HTT-Q103 PC12 cells, measured by ATP; PC12 HTT-Q103 induced, cytoprotection, ATP luminescence, 40 h; Potency, µM (highest dose often 56.4 µM), without a hit: cytoprotection (ATP increase), hits mostly activators; actives 0.14% (n = 230,000); note: % of control where 0% means no effect; nearly all actives have a fitted effect of over 45% in size
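Compounds added alongside 100 nM tebufenozide, which induces toxic Q103 huntingtin exon 1-GFP in stable PC12 cells; surviving cells quantified by luminescent ATP measurement. Medium: phenol red-free DMEM, 5% equine and 5% calf serum.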
Tau ThT inhib: blocks human tau fibril formation measured by thioflavin T | P10636 | recombinant tau K18 P301L (four-repeat tau fragment), heparin-induced fibrillization, ThT fluorescence | Potency, µM (doses to about 57.4 µM), for the others: at the top dose activity, negative = inhibition, most hits filed as inhibitors | actives 2.1% (n = 270,000) | AID 1460; note: % is set by controls: 0 for no effect and ±100 for the full control effect; nearly all actives have a fitted effect of over 55% in size
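Aggregation was driven by heparin (20 uM final) acting on recombinant tau […] bearing P301L in 100 mM sodium acetate pH 7; fibrils were detected with Thioflavin T.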
* marks the source's active call; other numbers are inactive results; ? = inconclusive; · = not tested or not shown; [ ] = dose if it differs, or a comment. Calls come from the whole dose curve; as a rule, active = well fitted curve in the direction sought with a large enough effect; inconclusive = small, poorly fitted or top-dose-only effect, or another doubt; inactive = no such curve, though single readings can be large; an effect the other way counts as inactive or inconclusive. Potency is the fitted concentration of half-maximal effect.

SMILES	Tau fluor counter	HttQ103 aggreg	Tau fibril FP	HTT ATP protect	Tau ThT inhib
COc1cc(Nc2nc(-c3ccccc3)c3cc(C)ccc3n2)cc(OC)c1OC	?	-17%	?	-85%	16µM*
C=C(C)CSc1nc(-c2ccccc2)cc(-c2ccc(OC)cc2)c1C#N	-14%	·	?	·	-11%
CCc1cccc(C)c1NC(=O)COC(=O)c1c2c(nc3ccccc13)/C(=C\c1cccs1)CCC2	-25%	15%	-2%	·	?
COc1ccc(NC(=S)Nc2nc(CC(=O)Nc3ccccc3OC)cs2)cc1	13µM*[quencher]	3%	-8%	-4%	-17%
Cc1cc(-n2c(SCc3ccccc3F)nc3n[nH]c(C)c3c2=N)ccc1Cl	-21%	?	18µM*	-74%	5%
COc1cc2c(cc1NC(=O)Nc1ccc(C)cc1)oc1ccccc12	4µM*[quencher]	-19%	-7%	-25%	-4%
CCc1ccccc1NC(=O)CSc1nc2c(oc3ccccc32)c(=O)n1-c1ccccc1	-17%	·	-11%	·	-8%
O=C(COC(=O)c1ccc([N+](=O)[O-])s1)NCc1ccccc1	-18%	-19%	-2%	15%[10 µM]	-18%
CCOC(=O)CC1C(=O)NCCN1C(=O)c1cc2c(=O)n3cccc(C)c3nc2s1 (stereo not given)	-5%	2%	-3%	-17%	-4%
Cc1cc(OCCCn2c(CCNC(=O)C3CCCCC3)nc3ccccc32)ccc1Cl	-16%	·	-8%	·	?
CCCSc1nsc(NC(=O)C(c2ccccc2)c2ccccc2)n1	?	5µM*	?	-77%[10 µM]	7%
O=C(N/N=C\c1cn(-c2ccccc2)nc1-c1ccccc1)c1ccc(Br)o1	-14%	25µM*	-10%	-49%	-11%
O=C(Nc1ccccc1)C(=O)Nc1cccnc1	-13%	-6%[9.22 µM]	-1%	-15%[10 µM]	-14%
Cc1ccc(CNS(=O)(=O)c2ccc3[nH]c4c(c3c2)CCCC4)cc1	?	·	?	·	1%
O=C(O)C(Cc1ccccc1)Cc1ccccc1	·	·	·	-6%[10 µM]	·
COC(=O)c1cc2nc(-c3ccccc3)cc(C)n2n1	-5%	-6%	-2%	-22%	-11%
CC1=NN(c2nc(-c3ccc(Cl)cc3)cs2)C(=O)C1	?	?	-1%	-53%	11µM*
CC(=O)N(C(C)=O)n1c(/C=C/c2cccc([N+](=O)[O-])c2)nc2ccccc2c1=O	-3%[2.34 µM]	-4%[9.22 µM]	-7%[2.34 µM]	12%[10 µM]	1%
N#Cc1cccc(CS(=O)(=O)c2nnnn2C2CCCCC2)c1	-1%	·	-5%	?	-7%
c1ccc2c[n+](Cc3ccnc4ccccc34)ccc2c1	·	·	·	-7%[10 µM]	·
O=C(N/N=C/c1ccc(OCc2ccccc2)cc1)c1ccncc1	-19%	28%	-13%	-114%	?
CC1=C([N+](=O)[O-])C(c2cccc(Br)c2)C2=C(N1)c1ccccc1C2=O (stereo not given)	14µM*[quencher]	?	?	-98%	16µM*
CCOc1cc(N2CCOCC2)c(OCC)cc1NC(=O)c1ccc2ccccc2n1	?	?	12%	-94%	25µM*
FC(F)(F)c1ccccc1NC(=S)Nc1cccc2cnccc12	-22%	-12%	?	-8%[10 µM]	22µM*
Cc1ccc(OCC(=O)NNC(=S)NC(=O)C(C)(C)C)c(Br)c1	-11%	11µM*	-7%	·	-17%
SMILES	Tau fluor counter	HttQ103 aggreg	Tau fibril FP	HTT ATP protect	Tau ThT inhib
O=C(CSc1ncc(-c2ccccc2)[nH]1)Nc1cccc(Br)c1	16µM*[quencher]	·	?	·	?
CN1CCc2c(sc3c2C(=O)NC(c2ccc(-c4ccc(Cl)cc4)o2)N3)C1 (stereo not given)	?	7%[9.22 µM]	?	7%[10 µM]	3.2µM*
CN(c1ccccc1)c1ccc(/C=C(\C#N)c2nnc3n2CCCCC3)cc1[N+](=O)[O-]	?	-9%	1%	-7%[10 µM]	14µM*
Cc1nc2ccccc2nc(C)c1=NOCc1cccc(Cl)c1	-21%	15%[9.22 µM]	-5%	8%[10 µM]	?
CC(=O)OCCCNc1cc(SCc2ccco2)c2nonc2c1[N+](=O)[O-]	7.1µM*[quencher]	-7%	?	-24%[10 µM]	7.9µM*
O=C(c1cc2sccc2n1Cc1ccccc1)N1CCN(c2nc3ccccc3s2)CC1	-18%	7.9µM*	4%	-34%	?
CCN(c1ccccc1)S(=O)(=O)c1nnc(NC(=O)c2ccccc2OC)s1	-14%	·	-6%	·	3.2µM*
CC(C)c1ccc(NC(=O)c2snc3ccc(Cl)cc23)cc1	?	-13%	22µM*	13%[10 µM]	?
